Source: PubChem BioAssay (NCI)
About 79,000 compounds went through this panel and 15% of them were active in at least one assay; those are over-represented in the sample as a whole. Activity calls are given as the source filed them. No stated cut-off is given here; in the data, active means growth inhibition above about 70%; inactive means the rest.

Columns and labels:
[1] = NCI Yeast Anticancer Drug Screen. Data for the rad52 strain (AID 147);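 further: 0% = growth of vehicle-treated control cultures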; conditions: S. cerevisiae rad52 mutant growth inhibition, stronger effect = higher value
Method in brief: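 Yeast strain carrying a DNA damage repair alteration was exposed to test compounds. Growth inhibition was measured relative to vehicle-treated controls.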

[2] = NCI Yeast Anticancer Drug Screen. Data for the wt1 strain (AID 149);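 further: 0% = growth of vehicle-treated wt1 cultures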; conditions: S. cerevisiae wt1 strain (SPY 50644) growth inhibition, stronger effect = higher value
Method in brief: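 wt1 strain grown with compound or vehicle; inhibition taken from the growth difference.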

[3] = NCI Yeast Anticancer Drug Screen. Data for the rad50EPP+ strain (AID 151);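 further: 0% = growth of vehicle-treated control cultures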; conditions: S. cerevisiae rad50 mutant strain, stronger effect = higher value
Method in brief: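 Yeast strain carrying rad50 alteration (rad50EPP+) exposed to compounds; growth inhibition measured relative to vehicle-treated controls.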

[4] = NCI Yeast Anticancer Drug Screen. Data for the mgt1 strain (AID 153); conditions: S. cerevisiae mgt1 mutant growth inhibition, stronger effect = higher value
Method in brief: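 Yeast mgt1 strain (DNA repair/cell-cycle alteration panel) exposed to compounds; growth inhibition measured relative to vehicle-treated controls.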

[5] = NCI Yeast Anticancer Drug Screen. Data for the rad50 strain (AID 155);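 further: 0% = growth of vehicle-only cultures of the same strain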; conditions: S. cerevisiae rad50 strain growth inhibition, stronger effect = higher value
Method in brief: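 DNA repair mutant yeast, compound exposure, growth read-out; inhibition is taken relative to vehicle.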

[6] = NCI Yeast Anticancer Drug Screen. Data for the mec2-1 strain (AID 157); conditions: S. cerevisiae mec2-1 strain, stronger effect = higher value
Method in brief: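 mec2-1 yeast strain, carrying an alteration in DNA damage repair or cell cycle control, was exposed to compounds; growth inhibition was measured relative to vehicle-treated controls.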

[7] = NCI Yeast Anticancer Drug Screen. Data for the rad14 strain (AID 159);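 further: 0% = growth of vehicle-treated control cultures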; conditions: S. cerevisiae rad14 strain growth inhibition, stronger effect = higher value
Method in brief: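 DNA repair-defective yeast, compound-exposed; % growth inhibition derived by comparison with vehicle-treated controls.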

[8] = NCI Yeast Anticancer Drug Screen. Data for the sgs1 mgt1 strain (AID 161);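 further: 0% = growth of cultures given vehicle only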; conditions: S. cerevisiae sgs1 mgt1 strain, stronger effect = higher value
Method in brief: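 Percent growth inhibition was derived by comparing compound-exposed mutant yeast with vehicle-exposed cultures. The strain carries alterations in DNA damage repair.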

[9] = NCI Yeast Anticancer Drug Screen. Data for the CLN2oe strain (AID 163);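 further: 0% = growth of vehicle-only control cultures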; conditions: S. cerevisiae CLN2oe strain, stronger effect = higher value
Method in brief: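 Yeast cells carrying a defined cell-cycle control alteration were exposed to test compounds. Growth inhibition was scored against vehicle-treated control cultures.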

[10] = NCI Yeast Anticancer Drug Screen. Data for the cln2 rad14 strain (AID 165);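 further: 0% = growth equal to vehicle treated cultures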; conditions: S. cerevisiae cln2 rad14 strain, stronger effect = higher value
Method in brief: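 Yeast carrying cln2 and rad14 alterations (cell cycle control and DNA damage repair) were exposed to compounds. Growth inhibition was measured against vehicle-treated controls.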

[11] = NCI Yeast Anticancer Drug Screen. Data for the bub3 strain (AID 167); conditions: S. cerevisiae bub3 mutant strain, stronger effect = higher value
Method in brief: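 In this screen, a yeast mutant lacking normal mitotic checkpoint function is challenged with compound. Relative growth versus vehicle gives the inhibition value.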

[12] = NCI Yeast Anticancer Drug Screen. Data for the wt2 strain (AID 169);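 further: 0% = growth of vehicle-treated yeast cultures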; conditions: S. cerevisiae wt2 strain growth inhibition, stronger effect = higher value
Method in brief: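 Yeast cells were exposed to test compounds, and growth inhibition was measured relative to vehicle-treated controls.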

[13] = NCI Yeast Anticancer Drug Screen. Data for the mlh1 strain (AID 171);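 further: 0% = growth of vehicle-treated control cultures of the same strain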; conditions: S. cerevisiae mlh1 strain growth inhibition, stronger effect = higher value
Method in brief: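 Yeast carrying a defined genetic alteration in DNA damage repair or cell cycle control were exposed to test compounds. Growth inhibition was measured relative to vehicle-treated controls.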

[14] = NCI Yeast Anticancer Drug Screen. Data for the sgs1 strain (AID 173);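 further: 0% = growth of vehicle-only control cultures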; conditions: S. cerevisiae sgs1 mutant, stronger effect = higher value
Method in brief: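 Yeast mutant strains carrying defined defects in DNA damage repair or cell cycle control were exposed to test compounds. Growth inhibition was scored against vehicle-treated controls.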

[15] = NCI Yeast Anticancer Drug Screen. Data for the mlh1 rad18 strain (AID 175); conditions: S. cerevisiae mlh1 rad18 strain growth inhibition, stronger effect = higher value
Method in brief: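 Growth inhibition of the yeast strain was measured after compound exposure and expressed relative to vehicle-treated controls. The strain carries defined defects in DNA damage repair.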

[16] = NCI Yeast Anticancer Drug Screen. Data for the rad18 strain (AID 177); conditions: S. cerevisiae rad18 mutant growth inhibition, stronger effect = higher value
Method in brief: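 Yeast carrying a defined DNA damage repair alteration were exposed to compounds. Growth inhibition was expressed relative to vehicle-treated controls.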

[17] = at 5.0 µM (retest, dose inferred, filed as 0.5)
[18] = at 50.0 µM (retest, dose inferred, filed as 5.0)

Measured: growth inhibition

COc1cc2c(cc1C[N+](C)(C)CSc1ccccc1)-c1ccccc1CC2
active: [1]; at 11.0 µM 79% | [1]; at 33.0 µM 99% | [1]; at 100.0 µM 99% | [2]; at 33.0 µM 98% | [2]; at 100.0 µM 98% | [4]; at 33.0 µM 98% | [4]; at 100.0 µM 99% | [5]; at 11.0 µM 76% | [5]; at 33.0 µM 98% | [5]; [18] 98% | [5]; at 50.0 µM 99% | [5]; at 100.0 µM 99% | [6]; at 11.0 µM 80% | [6]; at 33.0 µM 98% | [6]; [18] 99% | [6]; at 50.0 µM 99.3% | [6]; at 100.0 µM 96% | [7]; at 33.0 µM 98% | [7]; at 100.0 µM 98% | [8]; [18] 99% | [8]; at 50.0 µM 99.2% | [9]; at 11.0 µM 70% | [9]; at 33.0 µM 98% | [9]; at 100.0 µM 99% | [10]; [18] 99% | [10]; at 50.0 µM 99.3% | [11]; at 11.0 µM 78% | [11]; at 33.0 µM 98% | [11]; [18] 98% | [11]; at 50.0 µM 99.5% | [11]; at 100.0 µM 99% | [12]; at 11.0 µM 96% | [12]; at 33.0 µM 98% | [12]; at 100.0 µM 99% | [13]; at 33.0 µM 98% | [13]; at 100.0 µM 98% | [14]; at 33.0 µM 97% | [14]; at 100.0 µM 99% | [15]; [18] 99% | [15]; at 50.0 µM 99.3% | [16]; at 11.0 µM 77% | [16]; at 33.0 µM 99% | [16]; at 100.0 µM 99%
inactive: [1]; at 1.2 µM -12% | [1]; at 3.7 µM -8% | [2]; at 1.2 µM -17% | [2]; at 3.7 µM -14% | [2]; at 11.0 µM 29% | [3]; at 1.2 µM 3% | [3]; at 3.7 µM 20% | [3]; at 11.0 µM 19% | [3]; at 33.0 µM 20% | [3]; at 100.0 µM 43% | [4]; at 1.2 µM 7% | [4]; at 3.7 µM 15% | [4]; at 11.0 µM 30% | [5]; at 1.2 µM -7% | [5]; at 3.7 µM 8% | [5]; [17] 11% | [6]; at 1.2 µM -6% | [6]; at 3.7 µM 6% | [6]; [17] 3% | [7]; at 1.2 µM -12% | [7]; at 3.7 µM -10% | [7]; at 11.0 µM 64% | [8]; [17] -1% | [9]; at 1.2 µM -17% | [9]; at 3.7 µM 6% | [10]; [17] -3% | [11]; at 1.2 µM 17% | [11]; at 3.7 µM -4% | [11]; [17] 1% | [12]; at 1.2 µM 13% | [12]; at 3.7 µM 21% | [13]; at 1.2 µM 6% | [13]; at 3.7 µM 16% | [13]; at 11.0 µM 35% | [14]; at 1.2 µM 2% | [14]; at 3.7 µM 8% | [14]; at 11.0 µM 36% | [15]; [17] -5% | [16]; at 1.2 µM 9% | [16]; at 3.7 µM 12%

Cc1cc(C(C)(C)CC(C)(C)C)cc(O)c1O
active: [1]; at 11.0 µM 77% | [1]; at 33.0 µM 96% | [1]; at 100.0 µM 98% | [2]; at 11.0 µM 70% | [2]; at 33.0 µM 94% | [2]; at 100.0 µM 98% | [3]; at 11.0 µM 79% | [3]; at 33.0 µM 83% | [3]; at 100.0 µM 88% | [4]; at 11.0 µM 87% | [4]; at 33.0 µM 97% | [4]; at 100.0 µM 98% | [5]; [17] 95% | [5]; at 33.0 µM 93% | [5]; [18] 99% | [5]; at 50.0 µM 92% | [5]; at 100.0 µM 97% | [6]; [17] 97% | [6]; at 11.0 µM 72% | [6]; at 33.0 µM 95% | [6]; [18] 100% | [6]; at 50.0 µM 91.9% | [6]; at 100.0 µM 99% | [7]; at 11.0 µM 80% | [7]; at 33.0 µM 93% | [7]; at 100.0 µM 97% | [8]; [18] 97% | [9]; at 11.0 µM 81% | [9]; at 33.0 µM 97% | [9]; at 100.0 µM 98% | [10]; [18] 95% | [11]; at 11.0 µM 74% | [11]; at 33.0 µM 97% | [11]; [18] 99% | [11]; at 100.0 µM 98% | [13]; at 11.0 µM 85% | [13]; at 33.0 µM 88% | [13]; at 100.0 µM 99% | [14]; at 11.0 µM 82% | [14]; at 33.0 µM 92% | [14]; at 100.0 µM 97% | [15]; [17] 83% | [15]; [18] 100% | [15]; at 50.0 µM 92% | [16]; at 11.0 µM 88% | [16]; at 33.0 µM 96% | [16]; at 100.0 µM 98%
inactive: [1]; at 1.2 µM 12% | [1]; at 3.7 µM 34% | [2]; at 1.2 µM -19% | [2]; at 3.7 µM 9% | [3]; at 1.2 µM 44% | [3]; at 3.7 µM 69% | [4]; at 1.2 µM 23% | [4]; at 3.7 µM 40% | [5]; at 1.2 µM -7% | [5]; at 3.7 µM 12% | [5]; at 11.0 µM 69% | [6]; at 1.2 µM 29% | [6]; at 3.7 µM 37% | [7]; at 1.2 µM -7% | [7]; at 3.7 µM 9% | [8]; [17] 4% | [9]; at 1.2 µM 2% | [9]; at 3.7 µM 35% | [10]; [17] 37% | [11]; at 1.2 µM 1% | [11]; at 3.7 µM 19% | [11]; [17] 21% | [13]; at 1.2 µM 6% | [13]; at 3.7 µM 20% | [14]; at 1.2 µM 14% | [14]; at 3.7 µM 35% | [16]; at 1.2 µM 5% | [16]; at 3.7 µM 23%
